Screening data from PubChem.
RORgamma inh: blocks mouse ROR gamma transcriptional activity; P51450; AID 2551; Drosophila S2 Gal4-RORgamma UAS-luciferase reporter, 20 h; 5.4% of 310,000 active; Potency, µM (top dose mostly 53.6 µM), actives largely listed as inhibitors; further: nearly all actives have a fitted effect of over 60% in size
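Drosophila S2 cells stably expressing Gal4-DBD/mouse RORγ fusion under metallothionein promoter plus UAS-luciferase; compound 1 h, then 700 uM CuSO4 induction for 20 h at ambient temperature; inhibition read as reduced luminescence.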
CBFb-RUNX1 inh: CBF-beta/RUNX1 interaction disruption; AID 1477; 230,000 tested, under 10 active; Q01196+Q13951; AlphaScreen CBFb-His/RUNX1-biotin binding, biochemical; Potency, µM (series often up to 59.8 µM), actives largely listed as inhibitors
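CBFb-His/RUNX1-biotin, 30 nM each, preincubated 20 min RT; compound 15 min RT; Ni + streptavidin beads 50 ng each, 90 min RT; AlphaScreen read.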
CtBP-E1A inh: inhibitors of CtBP/E1A interaction; AlphaScreen GST-E1A/His-CtBP binding, 1536-well; active compounds read low; activity change, % (concentration not given with the values); 0.49% of 340,000 active; AID 651724; in the data active means activity change below about -65%; inconclusive means mostly about -30% to -63%
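Steps: dispense buffer (Tris pH 8.0, NaCl 300 mM, TCEP 1 mM, BSA, Tween 20); add 5X protein mix (GST-E1A, His-CtBP, 125 nM each); pin 23 nL compound; 2 h at 37 °C, dark; add 5X beads (50 ug/mL); 1 h; read.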
MBNL1 CUG block: blocks human MBNL1 binding to CUG repeat RNA; TR-FRET MBNL1-His/biotin-(CUG)12 binding, 665/545 ratio; 0.036% of 280,000 active; Q9NR56; Potency, µM (highest dose often 57.5 µM), most hits filed as inhibitors; AID 2675; active means well fitted inhibition curve with a large enough effect in the signal ratio, with a control signal flat, not every such curve was filed as active; inconclusive means small, poorly fitted or top-dose-only effect, or effect the other way, or a change in a side signal; inactive means no such curve, though single readings can be large or run the other way; the % refers to the signal ratio
Target sequence (Q9NR56 whole entry, looked up): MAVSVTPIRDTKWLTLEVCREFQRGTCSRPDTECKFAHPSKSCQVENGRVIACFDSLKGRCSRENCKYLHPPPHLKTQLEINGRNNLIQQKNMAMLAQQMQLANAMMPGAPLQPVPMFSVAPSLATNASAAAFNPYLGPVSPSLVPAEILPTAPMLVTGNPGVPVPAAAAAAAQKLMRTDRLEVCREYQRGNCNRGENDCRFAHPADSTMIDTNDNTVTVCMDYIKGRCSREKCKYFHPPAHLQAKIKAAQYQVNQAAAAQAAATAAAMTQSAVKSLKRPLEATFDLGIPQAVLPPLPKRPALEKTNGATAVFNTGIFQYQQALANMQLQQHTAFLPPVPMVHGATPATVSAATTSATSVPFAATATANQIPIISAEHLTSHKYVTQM
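Inhibition of protein-RNA binding appears as loss of TR-FRET between terbium anti-His antibody on MBNL1-His and streptavidin-XL665 on biotin-(CUG)12. Activity is normalized to buffer-only and uninhibited-complex controls.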
Six1-Eya2 inh: inhibitors of human Six1/Eya2 interaction. Q15475+O00167. AlphaScreen GST-Six1/His-Eya2 binding, biochemical; active compounds read low. activity change, % (concentration not given with the values). 0.56% of 360,000 active; in the data active means activity change below about -65%; inconclusive means mostly about -30% to -63%
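AlphaScreen with GST-Six1 and His-Eya2 (5X mix: 250 nM and 500 nM), glutathione donor and nickel acceptor beads; buffer 50 mM Tris pH 8.0, 300 mM NaCl, 1 mM TCEP; 1 h at 37 C in the dark.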
VP16 counter: Gal4-VP16 reporter inhibition counter-screen; Potency, µM (highest dose often 53.6 µM), actives largely listed as inhibitors; Drosophila S2 Gal4-VP16 UAS-luciferase, luminescence, 20 h; 3.5% of 310,000 active;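 further: Gal4-VP16 expression switched on by copper sulfate through the metallothionein promoter; nearly all actives have a fitted effect of over 50% in size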
A number is an active result; 0 = inactive; ? = inconclusive; - = no result shown; [ ] = dose if it differs, or a comment. Shown are actives, neighbours in structure and some others; about 5.5% of the full set was active somewhere. Unless noted, the call rests on the fitted dose curve; in most records, active means well fitted curve in the direction sought with a large enough effect; inconclusive means small, poorly fitted or top-dose-only effect, or another doubt; inactive means no such curve, though single readings can be large; an effect the other way counts as inactive or inconclusive.

SMILES	RORgamma inh	CBFb-RUNX1 inh	CtBP-E1A inh	MBNL1 CUG block	Six1-Eya2 inh	VP16 counter
CC(C)(C)OC(=O)NCCCC[C@H](NC(=O)c1[nH]cnc1C(=O)Nc1ccccc1)C(=O)OC(C)(C)C	13µM	0	0	0	0	?
C=C(C(=O)C(C)(C)O)C(O)c1ccc([N+](=O)[O-])cc1 (centres undefined)	0	0	-	-	-	0
COC(=O)c1ccc(/C=C/c2ccc3cccc(OC(C)=O)c3n2)cc1	5.6µM	0	0	?	0	3.5µM
CC12CCC(c3n[nH]c(=S)nc31)C2(C)C (centres undefined)	13µM	0	0	0	0	?
CN(C)c1ccc(-c2ccnc3c2CC(C)(C(=O)NCC2CCOCC2)O3)cc1 (centres undefined)	-	-	0	-	0	-
COc1ccc(N/C=C\C(=O)c2ccc3ccccc3c2)cc1	0	-	0	0	0	0
C/C(CC(=O)N1CCN(C=O)CC1)=N\NC(=O)c1cc2ccccc2cc1O	0	?	0	0	0	0
CSc1ccc(/C=N/n2c(Cc3ccc(Br)cc3)n[nH]c2=S)cc1	?	?	?	0	0	0
O=C(NC(=S)N(CCc1ccccc1)CCc1ccccc1)c1ccco1	0.11µM	0	0	?	0	0.045µM
O=C(NOCc1ccccc1)c1coc(-c2ccccc2)n1	-	-	0	-	0	-
COc1cc2cc(C(=O)N(C)C3CCS(=O)(=O)C3)[nH]c2cc1OC (centres undefined)	20µM	-	0	0	0	0
CSc1nc(O)c(N=Nc2ccc(F)cc2F)c(=O)[nH]1	?	-	-	?	0	10µM
CC1=C(C(=O)N2CCOCC2)CC(CC(=O)NCc2cccs2)C(=O)N1CCC1=CCCCC1 (centres undefined)	-	-	0	-	0	-
COc1ccc(-c2cnnc(N/N=C/c3ccc(O)c(O)c3)n2)cc1	?	-	0	?	0	8.9µM
O=C1C(NS(=O)(=O)c2cccs2)=C(N2CCN(Cc3ccccc3)CC2)C(=O)c2ccccc21	0	?	-	?	-72	0
Cc1cc(C)c2ccc(/C=N/O)nc2c1O	3.16µM	0	0	?	0	6.31µM
Cc1cc(C)nc(N/N=C/c2ccccc2OCc2cccc(Br)c2)n1	50µM	0	0	0	0	35µM
COc1ccc(C(=O)Sc2nncc3ccccc23)cc1	11.2µM	0	0	0	0	?
COc1cc(C(=O)OCC(=O)Nc2ccc(SC(F)F)cc2)cc(OC)c1OC	?	0	0	0	0	1µM
O=C(CCC1CCCCC1)Nc1nccs1	18µM	0	-	0	0	0
CC/C=C\CC[C@H](OC(=O)c1ccc(Br)cc1)C1=CCCCC1=O	0[10 µM]	0[13.1 µM]	-	-	-	0[10 µM]
CN(C)S(=O)(=O)c1cccc(NC(=S)Nc2cc(Cl)cc(Cl)c2)c1	0	0	0	0	0	0
CCCCC[C@H](O)/C=C/[C@H]1[C@H](O)CC(O)[C@@H]1C/C=C\CCCC(=O)O (some centres undefined)	-	0	-	-	-	-
CC(=O)OC1CC(OC(C)=O)[C@]2(C)C(CC(OC(C)=O)[C@]3(C)C2CC[C@@]2(C)C(c4ccoc4)OC(=O)C4O[C@]432)C1(C)C (some centres undefined)	?	0	-	-	-	0
OC(CNCCc1ccc(C(F)(F)F)cc1)COc1ccc2ccccc2c1 (centres undefined)	16µM	0	0	0	0	11µM
SMILES	RORgamma inh	CBFb-RUNX1 inh	CtBP-E1A inh	MBNL1 CUG block	Six1-Eya2 inh	VP16 counter
O=C(NC1CCCCCC1)C(=O)NC1CCCC1	0	0	0	0	0	0
S=C(Nc1cc(Cl)cc(Cl)c1)NC1CCN(Cc2ccccc2)CC1	?	-	0	0	0	?
CCOc1cccc(-c2nnc3sc(C4CCCCC4)nn23)c1	20µM	0	0	0	0	?
CCN(CC)CCCn1c2c(c(SCC(=O)N3CCc4ccccc43)nc1=O)CCC2	-	-	0	-	0	-
CCOC(=O)c1cnc2ccc(OCC)cc2c1NCc1ccccc1OC	12.6µM	0	0	-	0	?
Cc1ccn2c(NC3CCCC3)c(-c3ccncc3)nc2c1	0	0	0	?	0	0
CCNC(=S)N/N=C(\C)c1ccc2ccccc2c1	2.8µM	0	-	0	-	7.1µM
Fc1ccc(/C=N\Nc2cccc(F)c2)cc1	0	-	0	0	0	0
COc1ccc(CN(C)Cc2nc(Cc3cccc(F)c3)no2)c2cccnc12	?	0	0	0	0	7.08µM
Cc1cc(C)n2nc(SCC(=O)NC(=O)c3ccc(OC(F)F)cc3)nc2n1	-	-	-	-	0	-
COc1ccccc1/C=C\C(=O)NCC(=O)N/N=C/c1cccc(OC)c1O	4.5µM	-	-89	0	?	7.1µM
CC1CCCCC1NC(=O)c1c(O)nc2ccccn2c1=O (centres undefined)	-	-	0	-	0	-
COc1ccc(CNC(=S)Nc2cccc(Cl)c2)cc1	-	-	-	-	0	-
CCN(CC)CC(=O)Nc1sc(C)c(C)c1C(=O)c1ccc(C)cc1	11µM	0	0	0	?	0
CCCn1c(C)nc2c(NCc3ccccc3)nc(C)nc21	0	0	-	-	-	0
CC(=O)Nc1ccc(-n2nnnc2SCC(=O)NCc2cccs2)cc1	0	0	-	0	0	0
CCOC(=O)c1c[nH]c(=S)n(-c2ccccc2)c1=O	-	-	0	-	0	-
COc1ccc(-c2nnc(-c3ccc(C)cc3)o2)cc1	?	-	0	0	0	?
CC1C(=O)OC2C(O)C34C5CC(C(C)(C)C)C36C(OC(=O)C6O)OC4(C(=O)O5)C12O (centres undefined)	0	0	-	-	-	0
S=C(NCc1ccccc1)NNc1nc2ccccc2[nH]1	4.5µM	0	?	0	0	0
Fc1ccccc1N=C1NN=C(c2ccccc2)CS1	?	0	?	0	?	0
COc1cccc(CN(C)C(=O)C2CCN(S(=O)(=O)c3cccs3)CC2)c1OC	-	-	0	-	0	-
S=c1[nH]nc(-c2ccncc2)n1/N=C/C=C/c1ccccc1	2.8µM	0	0	?	0	0
CCCn1c(-c2cccs2)nc2ccccc21	4.5µM	0	0	0	0	18µM
Cc1cccc(OCCCC(=O)Nc2nccs2)c1C	3.2µM	0	0	0	0	0
Cc1cc(N2CCN(C(C(=O)NC3CCCC3)C(C)(C)C)CC2)c2ccccc2n1 (centres undefined)	-	-	0	-	0	-
CCN1CCN(c2cc(N3CCN(C(=O)c4ccco4)CC3)c3c4c(onc24)-c2ccccc2C3=O)CC1	0	-	?	?	?	0
